Only some compounds are listed: those with a hit (about 8% of all), similar ones and a draw of the others.
FMDV inh – High Throughput Screening for Foot and Mouth Disease Virus Antivirals. AID 1159524, 2015. 410,000 tested, 1.2% active. FMDV antiviral cell-based qHTS. Potency, µM (series often up to 57.9 µM), for the others: at the highest dose activity change, negative = inhibition, usual class: inhibitors; calls by dose curve; tested in HEK293T cells; also: read-out not given here; potency is read from the fitted curve at half-maximal effect; % is scaled to controls: 0 for no effect and ±100 for the full control effect; nearly all actives have a fitted effect of over 45% in size
Marburg entry inh – qHTS for inhibitors of binding or entry into cells for Marburg Virus | AID 540276, 2011 | Marburg virus pseudotyped entry inhibition, cell reporter | Potency, µM (series often up to 37.8 µM), for inactives: at the top dose activity change, negative = inhibition, hits mostly inhibitors | 300,000 tested, 1.8% active; calls by dose curve; tested in HEK293 cells; also: potency is read from the fitted curve at half-maximal effect; % is scaled to controls: 0 for no effect and ±100 for the full control effect
HCV inh – qHTS Assay for Inhibitors of Hepatitis C Virus (HCV) | 340,000 tested, 3.4% active | Huh7.5.1 HCVcc-Cre infection, luciferase reporter, 44 h | Potency, µM (doses to about 41.8 µM), for inactives: at the top dose activity change, negative = inhibition, usual class: inhibitors; active = well fitted inhibition curve with a large enough effect; inconclusive = small, poorly fitted or top-dose-only effect, or another doubt; inactive = no such curve, though single readings can be large or run the other way; also: potency is read from the fitted curve at half-maximal effect; % is scaled to controls: 0 for no effect and ±100 for the full control effect
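A cell-based infection assay in which seeded cells (1,000 per well) receive test compound after 4 h, are inoculated with HCVcc-Cre at approximately 0.5 moi, and are incubated 44 h before luminescence detection.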
LASV entry inh – qHTS for Inhibitors of binding or entry into cells for Lassa Virus. Potency, µM (titrated, usually from 37.9 µM), inactives show at the top dose activity change, negative = inhibition, usual class: inhibitors. AID 540256, 2011. 300,000 tested, 1.2% active. Lassa virus pseudotype entry inhibition, cell reporter; calls by dose curve; tested in HEK293 cells; also: potency is read from the fitted curve at half-maximal effect; % is scaled to controls: 0 for no effect and ±100 for the full control effect; nearly all actives have a fitted effect of over 50% in size
SARS PLpro yeast – qHTS of Yeast-based Assay for SARS-CoV PLP. S. cerevisiae expressing SARS-CoV PLpro, growth rescue. Potency, µM (series often up to 32.9 µM), inactives show at the top dose activity, positive = growth rescue, usual class: activators. 330,000 tested, 0.19% active; calls by dose curve; also: potency is read from the fitted curve at half-maximal effect; 0% is about no effect; nearly all actives have a fitted effect of over 55% in size
HCMV antiviral – qHTS Assay for inhibitors of the human cytomegalovirus (HCMV); HFF cells, HCMV-luciferase reporter, 72 h; hits give low values; activity change, negative = inhibition, % at 57.5 µM; 410,000 tested, 4.5% active; AID 1259415, 2018; in the data active = activity change below about -60%; inconclusive = no clear call, values can overlap the other calls; inactive = above about -39%; also: % is scaled to controls: 0 for no effect and ±100 for the full control effect
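Steps: HFFs plated, 16 h 37C; compounds added; HCMV-luciferase added to MOI 1 PFU/cell; 72 h 37C; OneGlo reagent, 5 min room temperature; luminescence read, normalized to controls.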
Active calls of the source: *; ? = inconclusive; . = no result given; [ ] = remark or other dose.

SMILES	FMDV inh	Marburg entry inh	HCV inh	LASV entry inh	SARS PLpro yeast	HCMV antiviral
C/C(=N\Nc1nc(N2CCCCC2)nc(N2CCOCC2)n1)c1ccccc1O	?	1.78µM*	?	7.08µM*	-1.2%	?
O=C1NC[C@H](CCCCN2C[C@H](Cc3ccccc3)N(CC3CCCCC3)C(=O)C2=O)N(CC2CCCCC2)C1=O	0.9%	.	.	.	.	-4.5
CCOc1ccc(NC(=O)CSc2ccccc2N)cc1	73.4%	3.55µM*	-14.2%	.	0.3%	81.8
Cc1nc2cccnc2n1-c1cccc(C(=O)N2CCN(c3ccc(Cl)cc3)CC2)c1	12.6µM*	.	.	?	.	?
CCOc1ccc(NC(=O)CSCC(=O)O)cc1	-5.1%	13.0%	11.0%	3.0%	?	7.2
CO[C@]1(C2=NCCN2)COc2ccccc2O1	-4.5%	7.6%	.	.	.	.
CCOC(=O)c1c(NC(=O)CSc2nnc(-c3ccccc3C)n2C)sc(C(C)=O)c1C	?	7.1%	10µM*	-13.2%	1.7%	-35.4
COc1ccc(C(=O)NCC(=O)OCC(=O)NCCC2=CCCCC2)cc1	-18.5%	28.2%	21.9%	-5.5%	-0.7%	?
COc1ccc(NC(=O)c2ccc([N+](=O)[O-])o2)cc1	6.9%	11.2µM*	?	-5.5%[46.1 µM]	8.0%	-101.4*
COc1ccccc1C(=O)NCC(=O)OC(C)C(=O)NC1CCCCC1C (stereo unspecified)	-3.9%	.	1.2%	.	0.2%	-18.3
COCCN1C(=O)CCC1(C)c1nnnn1-c1ccc2ccccc2c1 (stereo unspecified)	-8.5%	.	.	.	.	-10.5
Cc1ccc(C(=O)Nc2nnc(S(=O)(=O)N3CCCc4ccccc43)s2)cc1	30.7%	.	.	3.7%[46.1 µM]	.	51.1
N#CC1=C(N)Oc2cc(N)ccc2C1c1cccc(F)c1 (stereo unspecified)	-16.8%	?	?	-20.6%[46.1 µM]	-5.1%	-21.5
COc1ccccc1NC(=O)N(Cc1ccco1)Cc1cc2cc(C)cc(C)c2[nH]c1=O	?	?	3.16µM*	?	-2.3%	-11.7
CCOc1ccc(NC2SC(=O)N(Cc3ccccc3)C2=O)cc1 (stereo unspecified)	-1.7%	.	.	-24.8%[46.1 µM]	.	119.5
O=C(Nc1ccc(C(=O)c2ccccc2)cc1)c1ccccc1	17.9%	?	2.82µM*	?	-1.8%	13.4
COc1ccc2oc(C(=O)OCC(=O)NC(=O)c3ccccc3)c(C)c2c1	-17.4%	2.9%[46.1 µM]	12.9%	21.9%[46.1 µM]	-4.8%	?

High-throughput results (PubChem BioAssay)
